# RGS8-Gao: RGS8-Galphao binding modulators, primary screen, biochemical, multiplexed bead flow cytometry | Guanine nucleotide-binding protein G(o) subunit alpha (Homo sapiens), P09471 | actives lie on both sides | response (percent of control binding), % at 10 µM | 220,000 tested, 0.34% active | AID 1423, 2008; in the data active = response below about 60% or above about 140%; inactive = in between;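 note: Galphao activated as the GDP aluminium fluoride complex binding bead-coupled RGS8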
# Avidin bead fluor: green autofluorescence of compounds with avidin beads – biophysical, 488/530 nm, flow cytometry, artefact control, profiling panel; AID 1775, 2009; 220,000 tested, 0.38% active; compound fluorescence 488/530 nm; stronger effect = higher value; fluorescence (KMESF) at 10 µM; in the data active = fluorescence above about 47
# RGS4-Gao reg: modulators of RGS4 binding to Galphao, primary screen, biochemical, multiplexed bead flow cytometry; binding response (% of control), % at 10 µM; Guanine nucleotide-binding protein G(o) subunit alpha (Homo sapiens), P09471; actives lie on both sides; AID 1415, 2008; 220,000 tested, 0.33% active; in the data active = binding response below about 49% or above about 150%; inactive = in between;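 note: fluorescent Galphao activated with aluminum fluoride binding bead-coupled RGS4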
# GSH fluor: compound fluorescence on glutathione beads, profiling panel, artefact control, biophysical, 488/530 nm, flow cytometry. 190,000 tested, 0.25% active. fluorescence (KMESF) at 10 µM. GSH beads flow cytometry, compound fluorescence 488/530 nm; stronger effect = higher value. AID 1776, 2009; in the data active = fluorescence above about 89;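 note: glutathione beads carrying GST-tagged Bcl family fusion proteins plus one bare bead set; values are compound well signal with DMSO vehicle wells as background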
# RGS7-Gao: RGS7-Galphao binding modulators, primary screen, biochemical, multiplexed bead flow cytometry; Guanine nucleotide-binding protein G(o) subunit alpha (Homo sapiens), P09471; actives lie on both sides; binding response (% of control), % at 10 µM; 220,000 tested, 0.35% active; in the data active = binding response below about 49% or above about 150%; inconclusive = no clear call, values can overlap the other calls; inactive = in between;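 note: fluorescent Galphao held in activated GDP-AlF4 state binding bead-coupled RGS7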
# RGS16-Gao HTS: modulators of RGS16 binding to Galphao, primary screen, biochemical, human proteins, multiplexed bead flow cytometry; Regulator of G-protein signaling 16 (Homo sapiens) + Guanine nucleotide-binding protein …; bead-based flow cytometry RGS16-Galphao binding, fluorescence; actives lie on both sides; binding response (% of control), % at 10 µM; 220,000 tested, 0.38% active; AID 1441, 2008; call rule not given here;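 note: Galphao activated by GDP with aluminum fluoride before binding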
# Target sequence (O15492 whole entry, looked up): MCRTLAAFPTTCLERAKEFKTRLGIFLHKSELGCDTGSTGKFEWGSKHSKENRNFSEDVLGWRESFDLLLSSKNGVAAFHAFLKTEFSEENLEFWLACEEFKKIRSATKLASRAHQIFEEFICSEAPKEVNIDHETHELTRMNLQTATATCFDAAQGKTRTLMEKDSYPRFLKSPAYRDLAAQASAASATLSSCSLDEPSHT
# Target sequence (P09471 whole entry, looked up): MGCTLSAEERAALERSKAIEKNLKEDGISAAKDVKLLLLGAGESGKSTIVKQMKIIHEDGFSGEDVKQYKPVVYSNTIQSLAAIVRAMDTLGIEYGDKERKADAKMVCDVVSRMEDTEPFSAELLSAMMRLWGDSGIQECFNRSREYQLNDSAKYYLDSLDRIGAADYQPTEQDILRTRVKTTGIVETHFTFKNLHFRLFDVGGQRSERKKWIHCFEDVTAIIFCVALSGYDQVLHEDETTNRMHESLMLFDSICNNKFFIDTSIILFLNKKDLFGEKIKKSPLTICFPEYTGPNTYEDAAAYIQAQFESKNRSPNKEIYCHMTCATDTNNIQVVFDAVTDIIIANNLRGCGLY
# * = called active by the depositor; ? = inconclusive; . = not tested or not shown; [ ] = remark or other dose. This is a sample that favours compounds with a hit; in the whole collection about 1.2% have one here.
SMILES,RGS8-Gao,Avidin bead fluor,RGS4-Gao reg,GSH fluor,RGS7-Gao,RGS16-Gao HTS
CCCC(c1nnnn1Cc1cccs1)N1CCN(C2CCCC2)CC1 (stereo unspecified),98,117*,104,19,150,101
COC1CCN(C(=O)CC2C(=O)NCCN2CC2CCCCC2)CC1 (stereo unspecified),100,1,98,15,98,97
COc1cccc(NC(=O)C23CCC(C)(C(=O)O2)C3(C)C)c1 (stereo unspecified),78,11,92,21,88,62
CCOC(=O)CCCNC(=O)COC(=O)c1cccc(C)c1O,97,7,96,261*,92,106
Cc1cccc(NC(=O)CSc2nnc(-c3ccc(S(=O)(=O)N4CCOCC4)cc3)n2C)c1,101,68*,105,12,116,103
CCOC(=O)c1cnn2c1[nH]c(=O)c1ccccc12,101,96*,110,49,124,110
CC(C)N(C)NC(=S)Nc1ccccc1,96,7,93,332*,94,85
CC1(C)Oc2ccc3ccc(=O)oc3c2-c2cnoc21,100,56*,109,17,149,105
Clc1ccc(/C=N/Nc2nn[nH]n2)cc1,101,7,99,144*,99,95
O=C(Nc1ccccc1)N(C1=NCCC1)c1ccccc1,101,5,104,.,?,103
CCCC(=O)Nc1ccc(-c2nc3cc(C)ccc3o2)cc1,101,10,102,30,101,100
O=C(Nc1ccc(Cl)cc1)NC1CCS(=O)(=O)C1 (stereo unspecified),114,16,106,14,109,180
Cc1ccc(NC(=O)C2CC(=O)N(Cc3ccccc3)C2)cc1S(=O)(=O)N1CCCCCC1 (stereo unspecified),104,21,100,14,100,99
CCN(CC)S(=O)(=O)N1CCC(C(=O)NCCC2=CCCCC2)CC1,96,11,100,19,100,98
Nc1nc(-c2cc(Cl)cc(Cl)c2OC(F)F)cs1,90,9,89,16,85,90
Cn1cccc1/C=C1\SC(=O)N(CC(=O)Nc2ccc(Cl)cc2)C1=O,98,.,102,14,100,98
CCNc1ccc(S(=O)(=O)N(C)C)cc1NCC(=O)Nc1ccccc1F,107,13,102,8,104,112
CCc1cc2c(N3CCCCC3)ncnc2s1,108,6,108,247*,108,113
CCN(CC)c1ccc(/C=N\N2CCN(Cc3ccc(C)cc3)CC2)cc1,103,12,105,20,106,109
CCc1cccc(CC)c1NC(=O)COC(=O)CC1c2ccccc2CCN1S(=O)(=O)c1ccccc1 (stereo unspecified),98,78*,104,12,128,97
CC(Sc1nnc(Cc2cccs2)n1C1CCCCC1)C(=O)N1CCc2ccccc21 (stereo unspecified),97,48*,98,17,104,98
Cc1noc(/C=C/c2ccc(-c3ccccc3Cl)o2)c1[N+](=O)[O-],99,57*,111,30,115,111
CCSc1nnc(NC(=O)CSc2nc3c(c(=O)n2-c2ccccc2)SCC3)s1,103,7,100,147*,102,106
O=C(CSc1nnc(Cc2ccccc2)o1)Nc1ccc(Br)cn1,98,13,100,35,101,103
O=C(Cn1cnc2ccccc21)OCC(=O)N1CCCc2ccccc21,103,7,104,253*,101,105
SMILES,RGS8-Gao,Avidin bead fluor,RGS4-Gao reg,GSH fluor,RGS7-Gao,RGS16-Gao HTS
O=C(NCc1ccccn1)NC1CCCCC1,101,3,102,8,99,95
CCCCN1C(=O)N(C)C2C1N(C)C(=O)N2CCCC (stereo unspecified),106,5,105,130*,103,124
Cc1nc(NCCN2CCOCC2)c2nnn(Cc3ccccc3Cl)c2n1,103,8,101,46,100,93
CC(C)C(NS(=O)(=O)c1cccc2nsnc12)C(=O)Nc1nc2ccc(Cl)cc2s1 (stereo unspecified),101,9,100,20,104,103
Nc1ccccc1N1CCOCC1,96,11,98,9,99,91
Cc1nc2ccc(C(=O)N3c4ccccc4CC3C)cc2s1 (stereo unspecified),100,8,101,16,?,100
CC(=O)Cc1nsc(NC(=O)c2ccc(-c3cccc(C(F)(F)F)c3)o2)n1,108,53*,110,38,115,130
CCCOC(=O)c1ccc(NC(=O)c2ccoc2C)cc1,98,51*,98,27,106,100
CCn1c(COc2ccc(=O)n(-c3ccccc3)n2)nnc1SCc1cccc(OC)c1,13*,-1,-20*,12,-3.1*,-13*
O=C(N/N=C/c1cccc(OC(=O)c2ccco2)c1)c1ccc(F)cc1,103,4,102,7,100,102
O=C(CSc1nnc(-c2ccco2)o1)NC(=O)C1COc2ccccc2O1 (stereo unspecified),71,3,70,245*,77,6
CC(C)(C)c1ccc(C(=O)NNC(=O)c2cccc(Br)c2)cc1,108,65*,118,32,146,107
O=C(NC1CCCC1)C1C2C=CC(C2)C1C(=O)N1CCOCC1 (stereo unspecified),100,6,103,272*,97,98
NC(=O)c1oc2ccccc2c1NC(=O)c1ccccc1,100,7,98,259*,98,98
O=[N+]([O-])c1cc(Cl)cc(/C=N/Nc2nc3ccccc3s2)c1O,104,12,99,26,102,102
O=[N+]([O-])c1ccc(/C=C/C2=NN(c3ccccc3)C(c3ccco3)C2)cc1 (stereo unspecified),111,186*,285*[activator],83,246*[activator],223*[activator]
CC(C)CNC(=O)Cn1c(=O)c2c(ncn2CC(C)C)n(Cc2ccccc2)c1=O,102,10,103,26,98,104
O=C(Nc1cccc(NC(=O)C2C3CC4OC(=O)C2C4C3)c1)c1ccccc1 (stereo unspecified),100,11,95,21,94,102
O=C(Cn1c(NCCO)nc2ccccc21)N1CCN(Cc2ccccc2)CC1,101,9,100,14,?,102
COc1cc(CCN2C(=O)N[C@@H](CCc3ccccc3)C(C(C)=O)=C2C)cc(OC)c1OC,106,12,101,16,105,113
CC1CC(=O)C(C2c3ccccc3CCN2C(=O)CCl)C(=O)C1 (stereo unspecified),100,13,99,10,106,100
CC(C)N(c1ccccc1)c1ccc(NC(=O)C2CCCO2)cc1 (stereo unspecified),103,7,97,266*,99,95
Cc1ccc(NC2OC(C(O)CO)C(O)C2O)cc1[N+](=O)[O-] (stereo unspecified),100,8,98,15,99,100
